The nature of assay [1]: hESC survival regulators, cell-based (AID 493140; call rule not given here;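 also: cells exposed to compounds for four days before counting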). Conditions: human embryonic stem cell survival screen; stronger effect = higher value.
A short description of assay [2]: liver-stage malaria parasite growth inhibition, primary screen, cell-based, HepG2, luciferase luminescence, HepG2 viability (AID 624349; in the data active = parasite load remaining mostly below about 12%, no sharp cut-off; inactive = mostly above about 10%;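 also: 100% = mean of DMSO negative control wells on the same plate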). Conditions: P. berghei liver stage in HepG2, luciferase luminescence, concentration not given here; parasite load remaining: stronger effect = lower value; viability: measured here: HepG2 viability without parasites.
Assay [3] has as its target NAD(+) hydrolase SARM1 (Homo sapiens) (UniProt Q6SZW1). Briefly: SARM1 TIR NADase inhibitors, cell lysate, NAD-Glo luminescence (AID 1508614;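 active = compound whose remaining NAD level is above about 45 nM, limit read from the data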;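 also: higher remaining NAD means stronger inhibition of SARM1 NADase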). Conditions: SAM-TIR HEK293T lysate NADase, at 1 µM, stronger effect = higher value.
The nature of assay [4]: LFS_MB_1R medulloblastoma cell growth inhibition, synergistic combos for chromothripsis tumors, cisplatin or BGB combos (AID 1671452).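 Also: cells exposed for 96 hours before readout.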 Conditions: LFS_MB_1R medulloblastoma cells, stronger effect = higher value.
The nature of assay [5]: CRL2098 osteosarcoma cell growth inhibition, synergistic combos for chromothripsis tumors, BGB or cisplatin IC20 combos (AID 1671454).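 Also: cells exposed for 96 h before readout; 0% = vehicle DMSO and 100% = killing by high DMSO.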 Conditions: CRL2098 osteosarcoma cells, drug combinations, stronger effect = higher value.
Assay [6] is described as follows: HD-MB03 medulloblastoma cell growth inhibition, synergistic combos for chromothripsis tumors, BGB or cisplatin IC20 combos (AID 1671455; in the data active = inhibition above about 83%;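 also: 0% = vehicle DMSO and 100% = high DMSO as cytotoxic control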). Conditions: HD-MB03 medulloblastoma cells, stronger effect = higher value.
The nature of assay [7]: UWB1.289 ovarian carcinoma cell growth inhibition, synergistic combos for chromothripsis tumors, BGB or cisplatin combos (AID 1671456).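 Also: cells exposed to compound for four days; 0% = vehicle DMSO and 100% = killing by high DMSO.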 Conditions: UWB1.289 ovarian carcinoma cells, stronger effect = higher value.
Assay [8] is described as follows: LFS_MB_2R medulloblastoma cell growth inhibition, synergistic combos for chromothripsis tumors, cisplatin combos (AID 1671457).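 Also: cells exposed to compound for four days before readout.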 Conditions: LFS_MB_2R medulloblastoma cells, stronger effect = higher value.
The nature of assay [9]: UWB1.289_BRCA1 ovarian cancer growth, cell-based, BGB or cisplatin combinations (AID 1671459). Conditions: UWB1.289 BRCA1 ovarian carcinoma, drug combinations, stronger effect = higher value.
Assay [10] in a line: human astrocyte viability loss, single and combined drugs, cytotoxicity control for chromothriptic childhood tumor combination screen, cell-based, BGB or cisplatin IC20 combos (AID 1671460).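 Also: cells exposed to compounds for 96 hours before viability readout; 0% = vehicle and 100% = killing control.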 Conditions: Human astrocytes, drug combinations, stronger effect = higher value.
The nature of assay [11]: phospholipid biosynthesis inhibitors in animal cells, primary screen, cell-based, LOPAC library, screen 4 (AID 1347384; call rule not given here). Conditions: phospholipid biosynthesis inhibition screen, at 10 µM.
A short description of assay [12]: viability rescue of complex I mutant cybrids, primary screen, cell-based, galactose medium, ATP luminescence (AID 1645843;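 active = z-score of at least 1.8 in each of two replicates, scored against plate mean and spread of sample wells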;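 also: positive z means more ATP and so rescue of galactose-driven cybrid death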). Conditions: complex I mutant cybrid cells, 72 h, stronger effect = higher value.
The nature of assay [13]: circadian clock period modulators, cell-based, LOPAC library, luminescence reporter (AID 2774; call rule not given here;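 also: values are relative to mean of DMSO wells on each plate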). Conditions: circadian reporter cells, at 7 µM, actives lie on both sides.
In assay [14] the test system is Hepatitis C virus NS3 helicase. As to the kind of experiment: HCV NS3 helicase inhibitors, primary screen, biochemical, fluorescence polarization, LOPAC1280 library (AID 687035; in the data active = inhibition above about 37%). Conditions: Purified HCV NS3 helicase, Cy5-dT15 ssDNA binding fluorescence polarization; stronger effect = higher value; concentration not given here. In general terms: Fluorescence polarisation rises when a labelled molecule tumbles more slowly, as on binding a larger partner.

A short description of assay [15]: Cy5 fluorescence quenching or enhancement artefacts, artefact control for HCV NS3 helicase inhibitor project, biochemical, LOPAC1280 (AID 687037; call rule not given here). Conditions: Cy5-DNA-NS3h complex fluorescence interference counterscreen. In general terms: A counterscreen serves to expose hits that act by an unwanted route or on another target.
[16] abbreviates: measured here: combination with BGB IC40, at 0.05 µM.
[17] abbreviates: measured here: combination with cisplatin, at 0.5 µM.
The mark [18] stands for this setting: measured here: combination with cisplatin, at 5 µM.
Where [19] appears, read: measured here: combination with BGB at IC20, at 0.5 µM.
[20] abbreviates: measured here: combination with cisplatin at IC20, at 0.5 µM.
Where [21] appears, read: measured here: combo with BGB at IC20, at 0.5 µM.
Setting [22] is: measured here: combo with cisplatin at IC20, at 0.5 µM.
Setting [23] is: measured here: inhibition with BGB combination, at 0.05 µM.
The mark [24] stands for this setting: measured here: inhibition with cisplatin combination, at 0.05 µM.
The mark [25] stands for this setting: BGB combination, concentration series, at 5 µM.
Setting [26] is: cisplatin combination, concentration series, at 5 µM.
Where [27] appears, read: measured here: combo with BGB IC20, at 0.5 µM.
The mark [28] stands for this setting: measured here: combo with cisplatin IC20, at 0.5 µM.

Values joined by “and” are separate entries in the source; they are usually repeats but may differ in a detail not shown here. Identical values can stand only once. Active and inactive are the calls of the source. Rule as the data show it, unless noted: active = inhibition above about 80%; inactive = the rest.

Chain of NAD(+) hydrolase SARM1 (Homo sapiens) (Q6SZW1 whole entry, looked up): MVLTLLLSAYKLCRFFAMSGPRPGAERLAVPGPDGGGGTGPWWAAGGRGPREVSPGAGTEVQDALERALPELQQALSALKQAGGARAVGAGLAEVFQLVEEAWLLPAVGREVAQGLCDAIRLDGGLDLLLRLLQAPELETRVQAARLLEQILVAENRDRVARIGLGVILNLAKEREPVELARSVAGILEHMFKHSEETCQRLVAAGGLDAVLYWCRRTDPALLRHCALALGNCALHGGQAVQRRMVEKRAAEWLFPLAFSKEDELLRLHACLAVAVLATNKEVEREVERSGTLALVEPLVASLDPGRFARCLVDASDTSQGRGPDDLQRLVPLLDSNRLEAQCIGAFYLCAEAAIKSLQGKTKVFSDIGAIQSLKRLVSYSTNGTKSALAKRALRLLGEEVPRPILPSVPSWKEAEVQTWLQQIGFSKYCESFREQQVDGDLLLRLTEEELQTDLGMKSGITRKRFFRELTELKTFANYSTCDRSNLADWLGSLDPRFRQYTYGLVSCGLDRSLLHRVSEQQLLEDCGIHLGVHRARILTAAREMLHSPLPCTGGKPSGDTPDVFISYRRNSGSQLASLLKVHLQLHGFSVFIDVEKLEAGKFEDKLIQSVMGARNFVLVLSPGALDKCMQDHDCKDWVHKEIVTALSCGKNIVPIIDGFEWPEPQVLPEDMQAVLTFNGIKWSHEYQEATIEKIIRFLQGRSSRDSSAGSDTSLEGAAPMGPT

Broadly, the viability is a read-out of living cells in per cent, often relative to untreated cells. For the compound `CN(C)N=Nc1nc[nH]c1C(N)=O`, in assay [1], the survival was 12.2 (inactive). Further, in [2], the parasite load remaining was 83.6% (inactive) and 67% (inactive); the viability was 97.7% and 78.1%.
As to `CN(C)c1cc(NC(=O)CNC(C)(C)C)c(O)c2c1C[C@H]1C[C@H]3[C@H](N(C)C)C(=O)C(C(N)=O)=C(O)[C@@]3(O)C(=O)C1=C2O`, the remaining NAD in assay [3] is 10 nM (inactive).
In general, inhibition refers to the relative decrease from the control value, in per cent. Consider `CNCc1ccc(-c2[nH]c3cc(F)cc4c3c2CCNC4=O)cc1`, for which the inhibition in assay [4] (at 0.5 µM) was -10.6% (inactive) and -7.69% (inactive); in [4] (setting [16]), -6.36% and 4.87%; in assay [4] (setting [17]), 19.1% and -25%; in assay [4] (setting [18]), -18.5% and -25.3%; in assay [5] (at 0.5 µM), -36.2% (inactive) and -5.02% (inactive); in assay [5] (setting [19]), -29.2% and -1.4%. The inhibition is -44.8% and 9.17% in [5] (setting [20]); -4.75% (inactive) and 7.82% (inactive) in assay [6] (at 0.5 µM); -19.4% and -2.99% in assay [6] (setting [21]); -1.52% and 19.2% in assay [6] (setting [22]); 3.38% (inactive) and 18.2% (inactive) in assay [7] (at 0.5 µM); -7.35% and 1.55% in [7] (setting [23]). For the same compound, the inhibition was -18.2% and 33.2% in assay [7] (setting [24]); -21.7% (inactive) and 11% (inactive) in assay [8] (at 0.5 µM); -36.4% and 1.09% in assay [8] (setting [17]); -18.9% and -8.07% in [8] (setting [18]); 7.87% and 16.2% in assay [9] (setting [25]); 2.14% (inactive) and 11.2% (inactive) in assay [9] (at 0.5 µM). The inhibition in [9] (setting [26]) was 1.67% and 2.25%; in [10] (at 0.5 µM), 5.22% (inactive) and 8.56% (inactive); in [10] (setting [27]), -3.65% and 3.02%; in assay [10] (setting [28]), 2.06% and 7.11%.
As for `O=C(NOC[C@H](O)CO)c1ccc(F)c(F)c1Nc1ccc(I)cc1F`, the call in assay [11] was inactive.
Take `CC(C)CN(C[C@@H](O)[C@H](Cc1ccccc1)NC(=O)O[C@H]1CCOC1)S(=O)(=O)c1ccc(N)cc1`: in [2], the parasite load remaining is 15.6% (inactive) and the viability is 75.5%. In assay [12], the z-score is 0.4 (inactive).
For `O=c1cc(-c2ccc(O)c(O)c2)oc2cc(O)cc(O)c12`, the period change in assay [13] is 0.085 h (inactive). Besides, the survival in assay [1] was 0.75 (inactive). In assay [2], the parasite load remaining was 83% (inactive) and the viability was 96.4%.
On to `O=c1c2ccccc2nc2n1CCc1c-2[nH]c2ccccc12`, for which, in [13], the period change is 0.11 h (inactive). In addition, the inhibition in assay [14] is 2% (inactive). Besides, in [15], the fluorescence ratio (interference) was 1 (inactive). Also, in assay [11], the outcome was inactive. For the same compound, in assay [12], the z-score was 1.2 (inactive).
For `CO[C@H]1/C=C/O[C@@]2(C)Oc3c(C)c(O)c4c(O)c(c(/C=N\N5CCN(C6CCCC6)CC5)c(O)c4c3C2=O)NC(=O)/C(C)=C\C=C\[C@H](C)[C@H](O)[C@@H](C)[C@@H](O)[C@@H](C)[C@H](OC(C)=O)[C@@H]1C`, the inhibition in [4] (at 0.5 µM) was -26.5% (inactive); in [4] (setting [16]), 5.18%; in assay [4] (setting [17]), -21.5%; in [4] (setting [18]), -13.2%; in assay [5] (at 0.5 µM), -17.9% (inactive); in [5] (setting [19]) it was -42.5%. The inhibition is -28.1% in assay [5] (setting [20]); -12% (inactive) in [6] (at 0.5 µM); -9.84% in [6] (setting [21]); -22% in assay [6] (setting [22]); 0.22% (inactive) in [7] (at 0.5 µM); -17.7% in assay [7] (setting [23]). The inhibition in [7] (setting [24]) is -11.8%; in assay [8] (at 0.5 µM), -7.15% (inactive); in assay [8] (setting [17]), -29.8%; in [8] (setting [18]) it was -34%; in assay [9] (setting [25]), 4.16%; in assay [9] (at 0.5 µM), -5.57% (inactive). The inhibition in [9] (setting [26]) is 10.5%; in [10] (at 0.5 µM), -10.7% (inactive); in assay [10] (setting [27]), -21%; in assay [10] (setting [28]), -11%.
Regarding `CN(C)Cc1ccc(-c2nc3cccc4c3n2CCNC4=O)cc1`, the inhibition was -21.9% (inactive) and -12.8% (inactive) in assay [4] (at 0.5 µM); -8.61% and -31.3% in assay [4] (setting [16]); -36.5% and -4.44% in assay [4] (setting [17]); -20.1% and -27.3% in assay [4] (setting [18]); -12.7% (inactive) and -34.7% (inactive) in assay [5] (at 0.5 µM); 3.27% and -18.3% in assay [5] (setting [19]). For the same compound, the inhibition was -10.7% and -61.5% in assay [5] (setting [20]); -4.1% (inactive) and -8.91% (inactive) in [6] (at 0.5 µM); -6.79% and -18.1% in [6] (setting [21]); -1.2% and -11.2% in assay [6] (setting [22]); 2.77% (inactive) and -2.19% (inactive) in assay [7] (at 0.5 µM); -14.3% and 1.91% in [7] (setting [23]). Moreover, the inhibition in assay [7] (setting [24]) was -5.64% and -29.4%; in [8] (at 0.5 µM), -22.3% (inactive) and -21% (inactive); in [8] (setting [17]) it was -26.3% and -32%; in [8] (setting [18]) it was -30.5% and -31.6%; in [9] (setting [25]) it was 7.25% and 16.2%; in assay [9] (at 0.5 µM) it was 0.7% (inactive) and -0.32% (inactive). The inhibition was 5.02% and -8.46% in [9] (setting [26]); 3.46% (inactive) and 6.94% (inactive) in assay [10] (at 0.5 µM); 2.28% and -1.45% in assay [10] (setting [27]); 8.6% and 1.46% in assay [10] (setting [28]).
As for `Nc1nc(OCc2ccccc2)c2[nH]cnc2n1`, in assay [13], the period change was -0.35 h (inactive). For the same compound, the inhibition in assay [14] is -2% (inactive). In [15], the fluorescence ratio (interference) is 0.9 (inactive). For the same compound, the compound was classed as inactive in [11]. The z-score in assay [12] is -0.125 (inactive).

Source of the values: PubChem BioAssay.
